Assay [1] in a line: reducers of endogenous Her2 protein level, primary screen, SKBR3 breast tumor cells, AlphaScreen, ATP viability (AID 461;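 active = Her2 level under about 52% in both replicate screens, with viability over 70% of control, limit read from the data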;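 as to Her2 level: lower value means less Her2 protein in the cells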;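 as to viability: percent of carrier control wells set as 100% viability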). As to conditions: 18-24 h, measured here: SKBR3 viability, ATP luminescence, at 10 µM.
Assay [2] concerns the target Receptor tyrosine-protein kinase erbB-2 (Homo sapiens) (UniProt P04626). The assay is described as above. As to conditions: 18-24 h, at 10 µM, stronger effect = lower value.
The nature of assay [3]: SK-BR-3 cell growth inhibitors, pilot screen, 24 h, human (AID 572;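 active = viability at or below 10% of carrier control in both of two separate runs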;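 also: compound exposure lasted between 18 and 24 h rather than exactly 24 h; 100% = carrier-treated control wells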). As to conditions: SK-BR-3 viability, CellTiter-Glo luminescence, at 10 µM, stronger effect = lower value. On the technique in general: In ATP-based viability assays light output follows the ATP content of the culture.
A short description of assay [4]: HUVEC growth inhibition – cell-based, human, primary screen (AID 575;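 active = viability at or below 30% in both replicate assays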;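 also: 100% = median of untreated cell wells with 0.1% DMSO on each plate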). As to conditions: HUVEC proliferation, CellTiter-Glo luminescence, 72 h; at 10 µM; stronger effect = lower value.
Assay [5] in a line: growth inhibitors of H69AR lung tumor, primary screen, human, duplicate replicates (AID 580).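 Also: 100% = mean luminescence of untreated wells and 0% = no signal.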 As to conditions: H69AR lung tumor cells viability, ATP luminescence, 72 h; at 10 µM; stronger effect = lower value.
A short description of assay [6]: reversal of MRP1-mediated doxorubicin resistance, pilot screen, H69AR cells, doxorubicin co-treatment (AID 601;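 active = viability loss from added drug above about 55%, and viability with drug at most 40%, in both replicates, limit read from the data, passing the limit was not always enough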). As to conditions: CellTiter-Glo, 72 h, at 10 µM; for differential viability (reversal): stronger effect = higher value.
Assay [7] is described as follows: 384-well plate pilot, post-Golgi transport modulator project, inhibition of yeast transport mutant growth (AID 636; in the data active = inhibition above about 31%). As to conditions: absorbance 615 nm, about 18 h, stronger effect = higher value.
The nature of assay [8]: growth suppression of yeast trafficking mutant, preliminary HTS, modulators of trafficking downstream of Golgi apparatus project, 1536-format plate, OD 615 nm (AID 637; in the data active = inhibition above about 30%). As to conditions: yeast transport mutant growth, absorbance 615 nm, 18 h; stronger effect = higher value.
The nature of assay [9]: OD615 S. cerevisiae growth inhibition, permissive medium, pilot counter-assay, permissive growth control for S. cerevisiae lifespan shortening project (AID 705;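 active = growth inhibition above 25% in both replicates, a cutoff set 3 SD above the mean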). As to conditions: OD615, 24 h, at 10 µM, stronger effect = higher value.
A short description of assay [10]: Restrictive medium S. cerevisiae growth inhibition, OD615, pilot screen of yeast lifespan reduction project, restrictive growth control (AID 706;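 active = growth inhibition above a set limit, 3 SD over mean compound inhibition, in both replicates, cut at about 43% in these data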;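 also: modified DeaD lifespan yeast strain shifted to restrictive glucose medium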). As to conditions: OD615, 48 h, at 10 µM, stronger effect = higher value.
Assay [11] in a line: viability gain of MRP-1-high H69AR cells under doxorubicin, pilot screen, MRP-1 activator project, CellTiter-Glo, duplicate (AID 807;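 active = viability increase at or above a cutoff of the median across tested compounds plus 3 SD, cut at about 8.5% in these data, passing the limit was not always enough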;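 also: compound pretreatment 18-22 h then 72 h combined with doxorubicin; 0% = doxorubicin alone and 100% = vehicle without doxorubicin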). As to conditions: H69AR viability with doxorubicin, CellTiter-Glo luminescence; at 10 µM; stronger effect = higher value.
The nature of assay [12]: growth suppression of beta-catenin knockout HCT116, pilot screen, human colon tumor cells (AID 823;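 active = cell viability at or below a set limit in both duplicate runs, the limit being the all-compound median minus 4 SD, cut at about 23% in these data, passing the limit was not always enough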;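 also: 0% = wells killed by 20 µM Hyamine and 100% = untreated DMSO cell wells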). As to conditions: CellTiter-Glo, 60 h, at 10 µM, stronger effect = lower value.
Assay [13] is described as follows: growth suppression of PTEN-deleted HCT116, pilot screen, cell-based, HCT116 clonal line, CellTiter-Glo (AID 824;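 active = viability at or below 27.92% in each of two runs, the all-compound median minus 4 SD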;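 also: 0% = 20 µM Hyamine control and 100% = vehicle cell control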). As to conditions: 60 h, at 10 µM, stronger effect = lower value.
Assay [14] can be described thus: inhibitors of the yeast RAM network, pilot screen, dse1pr::URA3 reporter, 5-FOA selection (AID 869;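 active = inhibition over a set limit, the all-compound mean plus 3 SD, in both replicate runs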;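 also: 0% = DMSO wells with no growth and 100% = 10 µM 1-NA-PP1 with full growth; RAM network block rescues cells from 5-FOA so hits raise OD615 growth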). As to conditions: S. cerevisiae dse1pr::URA3 5-FOA growth, OD615, 2 d; at 10 µM; stronger effect = higher value; strain carries analog-sensitive mutant Cbk1 kinase.
A short description of assay [15]: RAM signaling pathway blockade in yeast – S. cerevisiae, Pdr1DBD-CYC8 efflux-inhibited sensitized strain, primary screen (AID 1298;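 active = RAM network inhibition above 8.4% in each of two replicates, 3 SD over the compound average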;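 also: 0% = DMSO untreated cells without growth and 100% = 10 µM 1-NA-PP1 full growth; higher means more yeast growth rescued from 5-FOA killing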). As to conditions: S. cerevisiae cbk1-as DSE1-URA3 strain, 5-FOA growth OD615, 2 d; at 50 µM; stronger effect = higher value.
[16] abbreviates: H69AR cells + 2 uM doxorubicin, measured here: viability with 2 uM doxorubicin, stronger effect = lower value.
Where [17] appears, read: H69AR cells, compound alone cytotoxicity.

Broadly, the viability is a read-out of living cells in per cent, often relative to untreated cells. Usually inhibition stands for the change of the read-out against control, counted positive when it falls.

Results filed as inconclusive are left out. Active and inactive are the calls of the source.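 The calls were made as follows, unless noted: active = viability at or under a set limit in both replicates, limit being median viability minus 3 SD (cut at about 48% in these data, passing the limit was not always enough); inconclusive = at or under the limit in just one replicate; inactive = at or above the limit in both replicates.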

Sequence of Receptor tyrosine-protein kinase erbB-2 (Homo sapiens) (P04626 whole entry, looked up): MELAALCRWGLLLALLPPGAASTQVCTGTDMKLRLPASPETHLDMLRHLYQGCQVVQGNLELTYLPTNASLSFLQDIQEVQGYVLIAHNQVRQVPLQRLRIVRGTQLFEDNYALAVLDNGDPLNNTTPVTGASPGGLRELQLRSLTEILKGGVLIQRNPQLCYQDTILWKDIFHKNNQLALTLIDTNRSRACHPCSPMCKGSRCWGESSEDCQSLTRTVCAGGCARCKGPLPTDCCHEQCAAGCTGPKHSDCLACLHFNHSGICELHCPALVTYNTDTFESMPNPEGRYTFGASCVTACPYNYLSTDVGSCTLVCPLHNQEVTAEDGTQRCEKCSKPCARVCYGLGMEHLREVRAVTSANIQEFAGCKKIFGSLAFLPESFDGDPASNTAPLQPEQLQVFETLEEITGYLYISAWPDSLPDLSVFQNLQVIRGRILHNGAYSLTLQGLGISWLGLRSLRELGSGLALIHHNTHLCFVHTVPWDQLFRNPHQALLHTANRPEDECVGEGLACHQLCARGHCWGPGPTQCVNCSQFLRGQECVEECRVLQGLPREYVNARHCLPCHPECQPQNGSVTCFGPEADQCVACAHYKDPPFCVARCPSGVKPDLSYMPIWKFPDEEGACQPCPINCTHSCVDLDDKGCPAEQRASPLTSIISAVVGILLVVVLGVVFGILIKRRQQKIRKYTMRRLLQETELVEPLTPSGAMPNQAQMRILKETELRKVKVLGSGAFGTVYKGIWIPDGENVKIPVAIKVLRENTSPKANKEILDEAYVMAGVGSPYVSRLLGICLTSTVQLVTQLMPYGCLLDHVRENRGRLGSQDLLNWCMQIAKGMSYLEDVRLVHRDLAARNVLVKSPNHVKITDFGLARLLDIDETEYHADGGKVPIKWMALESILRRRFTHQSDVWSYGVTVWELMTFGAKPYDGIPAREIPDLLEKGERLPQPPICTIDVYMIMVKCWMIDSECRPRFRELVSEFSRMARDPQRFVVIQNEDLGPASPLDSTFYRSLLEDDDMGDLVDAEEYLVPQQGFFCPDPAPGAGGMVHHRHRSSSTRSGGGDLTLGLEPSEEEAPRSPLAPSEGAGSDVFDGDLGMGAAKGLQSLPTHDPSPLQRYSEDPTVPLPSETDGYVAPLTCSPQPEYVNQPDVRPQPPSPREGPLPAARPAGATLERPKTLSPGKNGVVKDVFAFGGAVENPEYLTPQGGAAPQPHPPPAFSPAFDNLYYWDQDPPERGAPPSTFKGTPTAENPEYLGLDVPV

With `CCn1c(=O)cc(OCC(=O)Nc2nc(C)cs2)c2ccccc21`, the viability is 83.5% in assay [1]; 83.5% (inactive) in assay [3]; 61.6% (inactive) in [4]; 94.8% (inactive) in assay [5]; 92.7% in assay [6] (setting [16]); 94.8% in assay [6] (setting [17]). The results for the viability in [12] and in assay [13] were 93.2% (inactive) and 86.9% (inactive), respectively. For the same compound, the Her2 level in assay [2] was 84.5% (inactive). Also, in assay [6] (H69AR cells + 2 uM doxorubicin), the differential viability (reversal) is 2.11% (inactive). Besides, the inhibition in [7] is -3.73% (inactive); in assay [8], -1.67% (inactive); in assay [14] it was 1.33% (inactive). The growth inhibition in assay [9] is -10.5% (inactive); in assay [10], -9.12% (inactive). Further, the viability increase in [11] was -2.41% (inactive). The RAM network inhibition in [15] was 2.84% (inactive).

Take `CCOC(=O)N1CCN(C(=O)c2ccc(CS(=O)(=O)c3c(Cl)cccc3Cl)o2)CC1`: the viability in assay [1] is 114%; in [3], 114% (inactive); in [4] it was 107% (inactive); in assay [5], 96.5% (inactive); in assay [6] (setting [16]), 101%; in assay [6] (setting [17]), 96.5%. For the same compound, the viability in assay [12] was 107% (inactive); in [13] it was 100% (inactive). The Her2 level in [2] is 128% (inactive). In assay [6] (H69AR cells + 2 uM doxorubicin), the differential viability (reversal) is -4.92% (inactive). Moreover, the inhibition in assay [7] is -3.07% (inactive); in [8], -3.33% (inactive); in [14] it was 0.365% (inactive). The growth inhibition in assay [9] is -9.35% (inactive); in [10] it was -14% (inactive). Besides, the viability increase in assay [11] is -2.77% (inactive). For the same compound, the RAM network inhibition in assay [15] was 1.21% (inactive).

Consider `COCCCN(C)C1CCN(C(=O)Nc2ccc(F)cc2)CC1`, for which the viability in assay [1] was 106%; in [3] it was 106% (inactive); in assay [4], 109% (inactive); in assay [5] it was 89% (inactive); in assay [6] (setting [16]) it was 94.4%; in [6] (setting [17]), 89%. Besides, the values for the viability in assay [12] and in assay [13] were 103% (inactive) and 105% (inactive), respectively. The Her2 level in assay [2] was 124% (inactive). In assay [6] (H69AR cells + 2 uM doxorubicin), the differential viability (reversal) was -5.42% (inactive). The results for the inhibition in [7], in assay [8] and in assay [14] were -3.47% (inactive), -1.5% (inactive) and 0.185% (inactive), respectively. In addition, the growth inhibition is -6.78% (inactive) in [9] and 3.39% (inactive) in [10]. The viability increase in [11] is 0.68% (inactive). Moreover, in assay [15], the RAM network inhibition is 8.93% (inactive).

Consider `CCOC(=O)C(CC)n1nc(C)n2c(cc3sccc32)c1=O` (stereo not given), for which the viability is 114% in assay [1]; 114% (inactive) in [3]; 110% (inactive) in [4]; 85.1% (inactive) in assay [5]; 84.2% in assay [6] (setting [16]); 85.1% in assay [6] (setting [17]). The viability is 99.8% (inactive) in assay [12] and 95.2% (inactive) in assay [13]. Further, the Her2 level in [2] was 102% (inactive). The differential viability (reversal) in assay [6] (H69AR cells + 2 uM doxorubicin) is 0.895% (inactive). Also, the inhibition is -5.87% (inactive) in assay [7], 1% (inactive) in assay [8] and -1.04% (inactive) in assay [14]. The results for the growth inhibition in assay [9] and in [10] were -5.97% (inactive) and 1.69% (inactive), respectively. In [11], the viability increase is -2.34% (inactive). Also, in [15], the RAM network inhibition is 2.14% (inactive).

For the compound `CC(C)Sc1nc2c(c(=O)n1-c1ccc(F)cc1)SCC2`, the viability in assay [1] was 114%; in [3] it was 114% (inactive); in assay [4], 87.6% (inactive); in assay [5], 88.5% (inactive); in [6] (setting [16]), 81.1%; in assay [6] (setting [17]), 88.5%. The viability in [12] is 84.6% (inactive); in assay [13], 87.1% (inactive). The Her2 level in [2] is 124% (inactive). The differential viability (reversal) in assay [6] (H69AR cells + 2 uM doxorubicin) is 7.33% (inactive). Further, the inhibition is -4.27% (inactive) in [7], -4.35% (inactive) in assay [8] and 0.61% (inactive) in assay [14]. Further, the results for the growth inhibition in assay [9] and in [10] were -4.45% (inactive) and -19.7% (inactive), respectively. For the same compound, in assay [11], the viability increase is -2.6% (inactive). For the same compound, the RAM network inhibition in assay [15] was 7.83% (inactive).

These data come from PubChem BioAssay.
